The values below come from PubChem BioAssay (NCATS).

Results filed as inconclusive are left out. Where a structure was tested more than once in an assay, its records may differ in their call. The source made the active and inactive calls. Calls follow the shape of the dose curve; as a rule, active = well fitted curve in the direction sought with a large enough effect; inconclusive = small, poorly fitted or top-dose-only effect, or another doubt; inactive = no such curve, though single readings can be large; an effect the other way counts as inactive or inconclusive.

For assay [1], the target named is Glutathione peroxidase 1 (Homo sapiens) (UniProt P07203). The assay can be described thus: Primary qHTS Assay for Inhibitors of Recombinant Selenoprotein Glutathione Peroxidase 1 (GPX1) (AID 1845191). Also: nearly all actives have a fitted effect of over 65% in size. Also: potency is read from the fitted curve at half-maximal effect. As to activity, negative = inhibition: % is scaled to controls: 0 for no effect and ±100 for the full control effect. As to conditions: recombinant GPX1, GR-coupled NADPH fluorescence, 15 min; series mostly up to 48.8 µM. Put shortly: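 NADPH consumption tracked by fluorescence at 340/450 nm between t=0 and t=15 min, room temperature. Final mix: 10 nM GPX1, 100 nM glutathione reductase, 1 mM GSH, 0.5 mM NADPH, 0.5 mM cumene hydroperoxide, 0.01% BSA; 30 min compound–enzyme preincubation.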
(In general: Quantitative high-throughput screening tests each substance at several concentrations.)

The target of assay [2] is Phospholipid hydroperoxide glutathione peroxidase GPX4 (Homo sapiens) (UniProt P36969). Put plainly: Primary qHTS Assay for Inhibitors of Recombinant Selenoprotein Glutathione Peroxidase 4 (GPX4) (AID 1845192). Also: nearly all actives have a fitted effect of over 65% in size. Also: potency is read from the fitted curve at half-maximal effect. As to activity change, negative = inhibition: % is scaled to controls: 0 for no effect and ±100 for the full control effect. As to conditions: recombinant GPX4, GR-coupled NADPH fluorescence, 15 min; series mostly up to 50 µM. In outline: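 NADPH consumption followed by fluorescence at 340/450 nm, t=0 and after 15 min at room temperature. Reaction started with cumene hydroperoxide (0.5 mM final) after 30 min compound–GPX4 preincubation; final 200 nM GPX4, 100 nM GR, 1 mM GSH, 0.5 mM NADPH.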

Assay [3] concerns the target Luciferin 4-monooxygenase (Photinus pyralis) (UniProt P08659). Put plainly: Primary firefly luciferase (FLuc) qHTS assay for identification of artifact compounds. (AID 1845220). Also: nearly all actives have a fitted effect of over 60% in size.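 As to activity change, negative = inhibition: plate controls were DMSO vehicle for no effect and no enzyme for full effect.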 The note with it: purified firefly luciferase, luminescence, 5 min; series mostly up to 54.1 µM. Put shortly:
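Cell-free, 1536-well qHTS. Buffer pH 7.6 with 0.01% Tween-20 and 0.05% BSA; 10 uM D-luciferin, 10 uM ATP; 10 nM P. pyralis luciferase; luminescence after 5 min.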

Assay [4] in a line: Primary fluorescence-based thiol-reactive (MSTI) qHTS assay for identification of artifact compounds. (AID 1845221). Also: nearly all actives have a fitted effect of over 65% in size. Also: potency is read from the fitted curve at half-maximal effect.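 As to activity change, negative = thiol reactive: thiol-reactive compounds lower the probe fluorescence signal.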 The note with it: MSTI thiol-reactivity probe, 1 h; series mostly up to 53.8 µM. In outline:
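One-hour, room-temperature, dark incubation of compound with 4 uM MSTI in PBS (pH 7.4, 2% DMSO) precedes a fluorescence read at 525 nm excitation, 598 nm emission; Hill-equation fitting yields concentration-response values.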

Assay [5] has as its system Nanoluciferase (engineered Oplophorus gracilirostris luciferase). Put plainly: Primary Nanoluciferase (NLuc) qHTS assay for identification of artifact compounds. (AID 1845222).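 Also: 0% = DMSO and -100% = no enzyme.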 As to conditions: NLuc-conditioned medium, Nano-Glo luminescence, 5 min; series mostly up to 54.1 µM. In outline: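 Compounds are pinned into diluted (1:55) conditioned medium of NLuc-expressing S16 cells and held 15 min at room temperature protected from light. Nano-Glo substrate follows, and luminescence is read 5 min later.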

Phospholipid hydroperoxide glutathione peroxidase GPX4 (Homo sapiens), sequence (P36969 whole entry, looked up): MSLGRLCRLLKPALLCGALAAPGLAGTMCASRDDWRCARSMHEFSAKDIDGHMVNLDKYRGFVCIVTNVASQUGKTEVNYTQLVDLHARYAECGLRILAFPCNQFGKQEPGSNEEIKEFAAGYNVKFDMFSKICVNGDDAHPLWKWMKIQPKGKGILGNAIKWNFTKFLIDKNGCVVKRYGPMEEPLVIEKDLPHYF
Glutathione peroxidase 1 (Homo sapiens), sequence (P07203 whole entry, looked up): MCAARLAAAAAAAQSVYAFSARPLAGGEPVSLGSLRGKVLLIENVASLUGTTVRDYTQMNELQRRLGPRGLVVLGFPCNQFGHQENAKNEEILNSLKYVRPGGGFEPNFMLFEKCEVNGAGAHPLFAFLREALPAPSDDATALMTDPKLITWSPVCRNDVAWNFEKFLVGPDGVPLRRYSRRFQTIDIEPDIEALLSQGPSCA

`Oc1cccc(O)c1`: the Potency entry in assay [1] and in assay [2] was “inactive” throughout.
In the case of `c1ccc(CN(CC2=NCCN2)c2ccccc2)cc1`, the Potency result in assay [1], in assay [2] and in assay [4] was “inactive” each time. The molecule was called inactive in assay [3] and in assay [5].
`C[C@H](N)[C@H](O)c1cccc(O)c1`: the Potency result in assay [1] and in assay [2] was “inactive” each time.
As for `O=C(O)COc1nn(Cc2ccccc2)c2ccccc12`, the Potency entry in assay [1] and in assay [2] was “inactive” throughout.
Take `CC(C)(C)C(=O)C(Oc1ccc(Cl)cc1)n1ccnc1` (stereo not drawn): the Potency result in assay [1], in assay [2] and in assay [4] was “inactive” each time. Moreover, the call in assay [3] and in assay [5] was inactive.
Turning to `CCCCOc1cc(C(=O)OCCN(CC)CC)ccc1N`, the Potency result in assay [1], in assay [2] and in assay [4] was “inactive” each time. The call in assay [3] and in assay [5] was inactive.
As to `CC/C=C(\C(=O)N[C@@H]1C(=O)N2C(C(=O)OCOC(=O)C(C)(C)C)=C(COC(N)=O)CS[C@H]12)c1csc(N)n1`, the Potency in assay [1] was 9.04 µM (active); in assay [2], 11.2 µM (active) and inactive. Further, the outcome in assay [3] and in assay [5] was inactive. The Potency result in assay [4] was “inactive”.
In the case of `CCOc1ccc2ccccc2c1C(=O)N[C@@H]1C(=O)N2[C@@H]1SC(C)(C)[C@@H]2C(=O)O`, the Potency result in assay [1], in assay [2] and in assay [4] was “inactive” throughout. Besides, the molecule was classed as inactive in assay [3] and in assay [5].
As to `O=C1NS(=O)(=O)c2ccccc21`, the Potency result in assay [1] and in assay [2] was “inactive” throughout.
Turning to `C[C@@H]1C[C@H]2[C@@H]3C[C@H](F)C4=CC(=O)C=C[C@]4(C)[C@@]3(F)[C@@H](O)C[C@]2(C)[C@@]1(O)C(=O)CO`, the Potency entry in assay [1], in assay [2] and in assay [4] was “inactive” each time. Moreover, the molecule was called inactive in assay [3] and in assay [5].
With `COc1ccc2c(c1)C(=O)N(CCc1ccc(S(=O)(=O)NC(=O)NC3CCCCC3)cc1)C(=O)C2(C)C`, the Potency result in assay [1], in assay [2] and in assay [4] was “inactive” each time. For the same molecule, the outcome in assay [3] and in assay [5] was inactive.
With `CCN(CC)C(=O)Nc1ccc(OCC(O)CNC(C)(C)C)c(C(C)=O)c1` (stereo not drawn), the Potency entry in assay [1], in assay [2] and in assay [4] was “inactive” throughout. The molecule was classed as inactive in assay [3] and in assay [5].
As for `CC(=O)NC(Cc1ccccc1)C(=O)O` (stereo not drawn), the Potency entry in assay [1] and in assay [2] was “inactive” throughout. Also, the outcome in assay [3] is “inactive [at 86.2 µM]”. Also, the Potency in assay [4] is 11.2 µM (active). Also, the outcome in assay [5] was inactive.
`CCOC(=O)[C@H](CCc1ccccc1)N[C@@H](C)C(=O)N1C(=O)N(C)C[C@H]1C(=O)O`: the Potency result in assay [1], in assay [2] and in assay [4] was “inactive” throughout. Further, the result in assay [3] and in assay [5] was inactive.
Consider `C[C@@H]1CN(c2c(F)c(F)c3c(=O)c(C(=O)O)cn(C4CC4)c3c2F)C[C@H](C)N1`, for which the Potency result in assay [1] and in assay [2] was “inactive” each time. Moreover, the activity change, negative = inhibition in assay [3] is 2.25% [at 11.6 µM] (inactive). The activity change, negative = thiol reactive in assay [4] was -0.316% [at 11.5 µM] (inactive). The activity, negative = inhibition in assay [5] is 4.03% [at 11.6 µM] (inactive).
